Screening results from PubChem BioAssay.
TcdB inh: inhibitors of Clostridioides difficile toxin B glycohydrolase; P18177; TcdB glycohydrolase enzymatic assay, plate reader; inhibition, % at 9.99 µM; 350,000 compounds, 0.24% hits; AID 652162; in the data active means inhibition above about 10%
GDH-TPI inh: GDH-TPI coupled enzyme inhibition counter-screen | GDH-TPI coupled enzyme counterscreen, NADH absorbance | inhibition, % at 4.8 µM | 360,000 compounds, 1.2% hits | AID 588335; in the data active means inhibition above about 30%;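 further: 0% = DMSO wells and 100% = wells lacking the enzyme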
PrPC surface inh: reduces human prion protein on the cell surface | P04156 | inhibition, % at 13.8 µM | 370,000 compounds, 0.43% hits | cell surface PrPC, TR-FRET read-out; in the data active means inhibition above about 24%; further: 0% = median of the test wells and 100% = reference compound wells
Y pestis TopoI: Y. pestis Topo-I inhibition via cleavage products | activity, % at 10 µM | Y. pestis Topo-I cleavage product accumulation, plate reader | 360,000 compounds, 0.064% hits; in the data active means activity above about 50%, passing the limit was not always enough
FBA Mtb inh: inhibitors of M. tuberculosis fructose-bisphosphate aldolase; P9WQA3; AID 588726; purified M. tuberculosis FBA, fluorescence read-out; 360,000 compounds, 2.3% hits; inhibition, % at 1 µM; in the data active means inhibition above about 27%;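 further: 0% = vehicle and 100% = reference inhibitor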
Numbers without * were called inactive; nt = no result shown; + = active, no number. Rows were chosen to be rich in hits. Some 3.2% of all compounds tested hit in one or more screens of this group.

SMILES	TcdB inh	GDH-TPI inh	PrPC surface inh	Y pestis TopoI	FBA Mtb inh
C[C@@H]1CN([C@H](C)CO)C(=O)c2cc(NC(=O)c3ccccc3)ccc2O[C@@H](C)CCCCO[C@@H]1CN(C)C(=O)Nc1cccc2ccccc12	-2	nt	nt	nt	nt
CS(=O)(=O)c1ccc(C(=O)NNC(=O)c2cc(-c3ccccc3)n[nH]2)cc1	-1	6	0	0	-1
O=C(C[C@H]1CC[C@H]2[C@@H](COC[C@H](O)CN2Cc2cccc(C(F)(F)F)c2)O1)NCc1ccc(Cl)cc1	-1	nt	nt	nt	nt
O=C(NCc1ccco1)c1ccccc1	1	3	-5	1	2
COc1ccc(/C=C/c2nnc(NC(=O)C(C)(C)C)s2)cc1	1	52*	1	12	9
CC(=O)Nc1ccc(S(=O)(=O)Nc2nc3ccccc3nc2N2CCCCCC2)cc1	nt	33*	-6	-6	10
CN(C(=O)COC(=O)c1ccccc1NCc1ccco1)c1c(N)n(Cc2ccccc2)c(=O)[nH]c1=O	2	2	5	2	115*
CCCCOC(=O)Nc1nnc(/C=C/c2ccc(OC)cc2)s1	-1	20	7	53*	17
COC(=O)c1ccc(COc2ccc(/C=N/Nc3nc(C)cc(=O)[nH]3)cc2)cc1	0	36*	2	-9	0
COc1cc2cc(CN(C(=O)NC3CCCCC3)C3CCCC3)c(=O)[nH]c2cc1OC	nt	23	-15	-4	4
CC12CC[C@H]3[C@@H](CCC4(O)C[C@H](O)CCC34/C=N/NC(=O)c3ccc(O)cc3)C1(O)CCC2C1=CC(=O)OC1 (stereo partly specified)	1	10	1	-7	2
Cc1c(OCC(=O)C(C)(C)C)ccc2c(-c3ccccc3)cc(=O)oc12	-11	9	10	51*	5
CCN(CC(=O)NCc1ccc(Cl)cc1)C(=O)/C=C/c1cc(OC)c(OC)c(OC)c1	1	12	2	10	16
CCN(CC)c1ccc2cc(NC(=O)CCC(=O)O)c(=O)oc2c1	nt	10	-22	-9	31*
Cc1noc(C)c1S(=O)(=O)Nc1ccc2c(c1)C(=O)N([C@H](C)CO)C[C@H](C)[C@H](CN(C)S(=O)(=O)c1ccccc1)O2	1	nt	nt	nt	nt
COc1ccc(NC(=O)/C(C#N)=C\c2ccc(N3CCOCC3)o2)cc1	0	2	-36	1	-29
O=c1c(-c2nnc(SCc3ccc(Cl)cc3)o2)cccn1Cc1ccccc1	nt	23	-6	39	176*
Cc1cc(NC(=O)CCC(=O)N(c2cccc(F)c2)C(C(=O)NC2CCCC2)c2ccccc2)no1 (stereo unspecified)	1	2	7	15	1
CC(C)C1Oc2ccccc2N(CC(=O)NCCCN2C(C)CCCC2C)C1=O (stereo unspecified)	0	2	3	5	5
C[C@H](CO)N1C[C@H](C)[C@@H](CN(C)Cc2cccnc2)Oc2ncc(-c3ccncc3)cc2C1=O	1	nt	nt	nt	nt
CCC1(C)Cc2ccccc2-c2nc(NCCO)n(-c3ccc(C)cc3)c(=O)c21 (stereo unspecified)	nt	17	24	-3	163*
COc1ccc(Cn2c(=N)c(C(=O)NC3CCCCC3)cc3c(=O)n4ccccc4nc32)cc1	0	6	-15	3	1
CCOc1c2ccccc2nn1CCOC	10	4	3	-2	10
CC(C)C(=O)Nc1ccc(C(=O)NNC(=S)NC(=O)c2ccccc2[N+](=O)[O-])cc1	2	9	-10	-2	0
O=c1ccc2cc(O[C@@H]3O[C@H](CO)[C@@H](O)[C@H](O)[C@H]3O)c(O)cc2o1	1	18	-11	7	+
SMILES	TcdB inh	GDH-TPI inh	PrPC surface inh	Y pestis TopoI	FBA Mtb inh
Cn1c(=O)c2[nH]c(-c3ccc(S(=O)(=O)O)cc3)nc2n(C)c1=O	3	42*	-2	2	nt
O=C(NC1CCCC1)N1CC(=O)N2[C@H](C1)[C@@H](c1ccc(-c3cccnc3)cc1)[C@@H]2CO	-2	nt	nt	nt	nt
COc1ccc2ccccc2c1/C=N/n1cnnc1	0	10	4	0	1
COc1ccccc1C(=O)NCCC(=O)N1CC=C(c2ccccc2)CC1	2	2	7	132*	6
CC(=O)c1ccc(-c2cccs2)s1	1	10	-9	2	+
COc1ccc(S(=O)(=O)N2C[C@@H](O)COC[C@H]3O[C@@H](CC(=O)NCc4ccc(Cl)c(Cl)c4)CC[C@@H]32)cc1	-1	nt	nt	nt	nt
COc1ccc(/C=C/C(=O)Nc2ccncc2)cc1OC	0	15	-17	0	22
O=C(N/N=C/c1ccc(Br)s1)c1ccccc1[N+](=O)[O-]	nt	38*	-17	-11	-3
c1ccc(-c2ccc(C3=Nn4c(nnc4-c4ccccc4)SC3)cc2)cc1	nt	nt	5	nt	nt
C/C(=C\c1ccc(N)cc1)c1nc2ccccc2[nH]1	4	16	5	1	1
C/C(=N/NC(=O)c1sc(NS(=O)(=O)c2ccccc2)nc1C)c1sc(N)nc1C	-2	38*	-4	-6	6
COc1cc(/C=C(\C#N)C(=O)Nc2cccc(C(=O)O)c2)ccc1OCc1ccc(F)cc1	1	36*	0	-8	0
Cn1cnc(S(=O)(=O)N2C[C@H](O)COC[C@@H]3O[C@@H](CC(=O)NCc4cc(F)cc(F)c4)CC[C@H]32)c1	0	nt	nt	nt	nt
FC(F)(F)c1nc(NCc2ccccc2)c2nnn(Cc3ccccc3)c2n1	1	2	-1	-2	1
C[C@H]1CN([C@@H](C)CO)C(=O)c2cc(NC(=O)Nc3ccc4c(c3)OCO4)ccc2O[C@H]1CN(C)CC1CCCCC1	-1	nt	nt	nt	nt
Cc1nc(SCC(=O)N2CCNC2=O)c(C#N)c(C)c1C	13*	-1	-11	1	-4
COc1ccc(NC(=O)c2cc(S(=O)(=O)N3CCc4ccccc43)cn2C)c(OC)c1	nt	10	nt	33	-1
C[C@H]1CN([C@@H](C)CO)C(=O)c2cc(C3=CCCC3)cnc2O[C@@H]1CN(C)Cc1cccc(F)c1	-1	nt	nt	nt	nt
COc1ccc(OCC(=O)N/N=C/c2ccc(N(C)C)cc2)cc1	0	34*	-2	4	21
COc1cc(/C=N/Nc2ccccn2)ccc1O	16*	25	-1	-1	1
CC(=O)c1ccc(NC(=O)c2cnn3ccccc23)cc1	2	36*	-2	1	2
Cc1ccsc1/C=N/NC(=O)c1nnn(-c2nonc2N)c1CN(C)c1ccccc1	1	37*	0	12	2
CC(=O)c1ccc(-c2cccc3nccn23)cc1	1	24	1	-3	6
CC1=CC=CN2C1=NC(=O)CC2(C)C(=O)N(CC(=O)NC1CCCC1)c1cc(C)cc(C)c1 (stereo unspecified)	1	7	0	5	174*
Cc1ccc(S(=O)(=O)N(C)C[C@H]2Oc3c(NC(=O)Nc4ccc5c(c4)OCO5)cccc3C(=O)N([C@H](C)CO)C[C@@H]2C)cc1	-1	nt	nt	nt	nt
COc1ccc2c3c([nH]c2c1)[C@@H](CO)N(C(=O)Nc1ccc(F)cc1)CC31CCN(S(=O)(=O)c2cn(C)cn2)CC1	0	nt	nt	nt	nt
Cc1noc(C)c1NC(=O)Nc1ccc2c(c1)C(=O)N([C@@H](C)CO)C[C@H](C)[C@H](CN(C)C)OCCCC[C@H](C)O2	-2	nt	nt	nt	nt
COc1ccc(-c2nc(CS(=O)CC(=O)NCCN3CCCCC3C)c(C)o2)cc1OC (stereo unspecified)	-1	2	-2	2	7
O=C(O)c1ccccc1-c1ncc(-c2ccccc2)o1	-1	18	3	0	123*
